Data published in PubChem BioAssay (EPA / NIEHS).
The source made the active and inactive calls. How the source made its calls: active means hit-call score of the fitted dose curve at least 0.9, where 1 is the maximum; inactive means score below 0.9.

How the values were obtained:
[1] = read-out: Thrombomodulin, THBD (gene 7056); assay: BSK_CASM3C_Thrombomodulin: BioMAP Diversity Plus: CASM3C Assay for Thrombomodulin Biomarker Activity (AID 2283051); details: primary human coronary artery smooth muscle cells; actives raise or lower the signal;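 further: thrombomodulin protein level measured by ELISA 24 h after dosing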
[2] = read-out: Tissue Factor, F3 (gene 2152); assay: BSK_CASM3C_TissueFactor: BioMAP Diversity Plus: CASM3C Assay for Tissue Factor Biomarker Activity (AID 2283052); details: primary human coronary artery smooth muscle cells; actives raise or lower the signal;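 further: cell surface tissue factor protein level read by ELISA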
[3] = read-out: Interferon-gamma inducible Protein 10 (IP10), CXCL10 (gene 3627); assay: BSK_hDFCGF_IP10: BioMAP Diversity Plus: hDFCGF Assay for Interferon-gamma inducible Protein 10 (IP10) Biomarker Activity (AID 2283053); details: primary human foreskin fibroblasts; actives raise or lower the signal
Outline: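 Primary human foreskin fibroblasts exposed to chemicals for 24 h. IP-10 measured by ELISA; changes fitted bidirectionally against DMSO baseline.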

[4] = read-out: Urokinase-type plasminogen activator receptor (uPAR), PLAUR (gene 5329); assay: BSK_CASM3C_uPAR: BioMAP Diversity Plus: CASM3C Assay for Urokinase-type plasminogen activator receptor (uPAR) Biomarker Activity (AID 2283054); details: primary human coronary artery smooth muscle cells; actives raise or lower the signal;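 further: cell-surface uPAR protein level quantified by ELISA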
[5] = read-out: Vascular cell adhesion molecule 1 (VCAM1), VCAM1 (gene 7412); assay: BSK_CASM3C_VCAM1: BioMAP Diversity Plus: CASM3C Assay for Vascular cell adhesion molecule 1 (VCAM1) Biomarker Activity (AID 2283055); details: primary human coronary artery smooth muscle cells; actives raise or lower the signal;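 further: VCAM-1 protein level quantified by ELISA on the cells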
[6] = read-out: Collagen III, COL3A1 (gene 1281); assay: BSK_hDFCGF_CollagenIII: BioMAP Diversity Plus: hDFCGF Assay for Collagen III Biomarker Activity (AID 2283056); details: primary human foreskin fibroblasts; actives raise or lower the signal
Outline: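 ELISA readout of Collagen III in human dermal (foreskin) fibroblasts, taken 24 h post-treatment. Gain or loss relative to DMSO vehicle fitted in both directions.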

[7] = read-out: Epidermal growth factor receptor (EGFR), EGFR (gene 1956); assay: BSK_hDFCGF_EGFR: BioMAP Diversity Plus: hDFCGF Assay for Epidermal growth factor receptor (EGFR) Biomarker Activity (AID 2283057); details: primary human foreskin fibroblasts; actives raise or lower the signal
Outline: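 Primary human foreskin fibroblasts (hDFCGF system), sampled 24 h after dosing; EGFR quantified by ELISA. Bidirectional fit relative to DMSO baseline; SRB total-protein staining in parallel cultures for cytotoxicity.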

[8] = read-out: Interleukin-8 (IL8), CXCL8 (gene 3576); assay: BSK_hDFCGF_IL8: BioMAP Diversity Plus: hDFCGF Assay for Interleukin-8 (IL8) Biomarker Activity (AID 2283058); details: primary human foreskin fibroblasts; actives raise or lower the signal
Outline: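 IL-8 levels read by ELISA at 24 hours after dosing human skin fibroblast cultures. Parallel SRB staining assessed overt cytotoxicity, and gain or loss of signal was fitted against DMSO control.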

[9] = BSK_hDFCGF_Proliferation: Cell Proliferation Assessment in the BioMAP Diversity Plus: hDFCGF Assay (AID 2283059); details: primary human foreskin fibroblasts;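 further: curves fitted for both rise and fall of signal versus DMSO baseline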
Outline: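 Primary human foreskin fibroblasts, sub-confluent; […]; 10% TCA fix, 0.1% SRB stain, A560 total protein. Gain/loss fitted bidirectionally vs DMSO control.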

[10] = read-out: Macrophage colony-stimulating factor (MCSF), CSF1 (gene 1435); assay: BSK_hDFCGF_MCSF: BioMAP Diversity Plus: hDFCGF Assay for Macrophage colony-stimulating factor (MCSF) Biomarker Activity (AID 2283060); details: primary human foreskin fibroblasts; actives raise or lower the signal
Outline: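 M-CSF levels read by ELISA at 24 h post-dosing in human skin fibroblasts. Parallel cultures stained with SRB assessed cytotoxicity at the same time point; response fitted in both directions against the DMSO baseline.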

[11] = BSK_hDFCGF_SRB: Viability Assessment in the BioMAP Diversity Plus: hDFCGF Assay (AID 2283061); details: primary human foreskin fibroblasts;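 further: cells exposed to compound for 24 h before the read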
Outline: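 Viability was read as total protein: after 10% TCA fixation, wells were stained with 0.1% sulforhodamine B and read at 560 nm. Primary human foreskin fibroblasts were dosed for 24 h, with bidirectional fitting versus DMSO.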

[12] = read-out: TIMP metallopeptidase inhibitor 1 (TIMP1), TIMP1 (gene 7076); assay: BSK_hDFCGF_TIMP1: BioMAP Diversity Plus: hDFCGF Assay for TIMP metallopeptidase inhibitor 1 (TIMP1) Biomarker Activity (AID 2283062); details: primary human foreskin fibroblasts; actives raise or lower the signal
Outline: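 TIMP-1 measured by ELISA 24 h after chemical dosing of primary human skin fibroblasts, with gain or loss fitted relative to DMSO. Parallel SRB staining (560 nm) monitored overt cytotoxicity.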

[13] = read-out: Monokine induced gamma interferon (MIG), CXCL9 (gene 4283); assay: BSK_hDFCGF_MIG: BioMAP Diversity Plus: hDFCGF Assay for Monokine induced gamma interferon (MIG) Biomarker Activity (AID 2283063); details: primary human foreskin fibroblasts; actives raise or lower the signal
Outline: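 Human primary foreskin fibroblasts in the hDFCGF system, exposed to test chemical for 24 h; MIG measured by ELISA. Bidirectional curve fitting against DMSO negative control as activity baseline.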

[14] = read-out: Matrix Metallopeptidase 1 (MMP1), MMP1 (gene 4312); assay: BSK_hDFCGF_MMP1: BioMAP Diversity Plus: hDFCGF Assay for Matrix Metallopeptidase 1 (MMP1) Biomarker Activity (AID 2283064); details: primary human foreskin fibroblasts; actives raise or lower the signal
Outline: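 hDFCGF primary fibroblasts (human foreskin); chemical added; 24 h; MMP1 by ELISA; bidirectional fit vs DMSO.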

[15] = read-out: Vascular cell adhesion molecule 1 (VCAM1), VCAM1 (gene 7412); assay: BSK_hDFCGF_VCAM1: BioMAP Diversity Plus: hDFCGF Assay for Vascular cell adhesion molecule 1 (VCAM1) Biomarker Activity (AID 2283065); details: primary human foreskin fibroblasts; actives raise or lower the signal;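 on AC50: VCAM-1 protein level quantified by ELISA after 24 h chemical exposure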
Outline: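 ELISA readout of VCAM-1 on human dermal fibroblast primary cultures, 24 h after chemical exposure. Gain or loss of signal fitted in both directions against DMSO baseline.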

[16] = read-out: Plasminogen activator inhibitor-1 (PAI1), SERPINE1 (gene 5054); assay: BSK_hDFCGF_PAI1: BioMAP Diversity Plus: hDFCGF Assay for Plasminogen activator inhibitor-1 (PAI1) Biomarker Activity (AID 2283066); details: primary human foreskin fibroblasts; actives raise or lower the signal
Outline: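 Human foreskin fibroblast primary cells, 24 h chemical exposure; PAI-1 measured by ELISA. Bidirectional fitting relative to DMSO; parallel cultures stained with SRB for total protein to flag overt cytotoxicity.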

[17] = read-out: Intercellular Adhesion Molecule 1 (ICAM1), ICAM1 (gene 3383); assay: BSK_KF3CT_ICAM1: BioMAP Diversity Plus: KF3CT Assay for Intercellular Adhesion Molecule 1 (ICAM1) Biomarker Activity (AID 2283067); details: primary human keratinocytes with fibroblasts; actives raise or lower the signal
Outline: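 Cell-surface ICAM-1 was measured by ELISA 24 h after dosing primary human skin keratinocytes co-cultured with fibroblasts. Parallel SRB staining tracked overt cytotoxicity. Gain or loss of signal was fitted relative to DMSO.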

[18] = read-out: Interferon-gamma inducible Protein 10 (IP10), CXCL10 (gene 3627); assay: BSK_KF3CT_IP10: BioMAP Diversity Plus: KF3CT Assay for Interferon-gamma inducible Protein 10 (IP10) Biomarker Activity (AID 2283068); details: primary human keratinocytes with fibroblasts; actives raise or lower the signal
Outline: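 In a primary skin co-culture of keratinocytes and fibroblasts, IP-10 is quantified by ELISA at 24 h after dosing. SRB staining of parallel wells monitors overt toxicity. Curves are fitted both directions against DMSO.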

[19] = BSK_KF3CT_SRB: Viability Assessment in the BioMAP Diversity Plus: KF3CT Assay (AID 2283069); details: primary human keratinocytes with fibroblasts;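 further: total protein by sulforhodamine B staining as a cytotoxicity measure; read 24 h after compound addition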
Outline: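 Keratinocytes co-cultured with foreskin fibroblasts (human primary); chemical added, 24 h; fix 10% TCA, stain 0.1% SRB, A560. Bidirectional fit vs DMSO.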

[20] = read-out: Interleukin-1 alpha (IL1a), IL1A (gene 3552); assay: BSK_KF3CT_IL1a: BioMAP Diversity Plus: KF3CT Assay for Interleukin-1 alpha (IL1a) Biomarker Activity (AID 2283070); details: primary human keratinocytes with fibroblasts; actives raise or lower the signal
Outline: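 Chemicals were dosed onto co-cultured human keratinocytes and foreskin fibroblasts, IL-1a was quantified by ELISA at 24 h, and activity was fitted in both directions relative to DMSO controls.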

Measured: AC50

Cc1occc1C(=O)Nc1ccc(C(=O)N2CCC(F)(F)/C(=C\C(=O)N3CCC(N4CCCCC4)CC3)c3ccccc32)cc1
inactive: all assays above

CCCCCCCCCCCC[N+](C)(C)C
inactive: [1] | [7] | [12] | [17]
active: [2] 4.09 µM | [3] 22.2 µM | [4] 19.9 µM | [5] 32.9 µM | [6] 2.57 µM | [8] 29.9 µM | [9] 8.97 µM | [10] 11.9 µM | [11] 18.4 µM | [13] 30.6 µM | [14] 4.94 µM | [15] 15.4 µM | [16] 20 µM | [18] 36 µM | [19] 33.9 µM | [20] 32.5 µM

CC(C)(C)c1cc(/C=C2\SC(N)=NC2=O)cc(C(C)(C)C)c1O
active: [1] 0.507 µM | [3] 25.7 µM | [4] 31.9 µM | [5] 31.1 µM | [6] 6.83 µM | [8] 20 µM | [9] 7.49 µM | [10] 20 µM | [11] 20 µM | [12] 31 µM | [13] 14.2 µM | [14] 20 µM | [15] 15.6 µM | [16] 20 µM | [18] 9.94 µM | [19] 7.93 µM
inactive: [2] | [7] | [17] | [20]

Cc1cc2c(cc1C(F)(F)F)N(C(=O)Nc1ccc(Oc3cccnc3C)nc1)CC2
active: [1] 5.04 µM | [3] 18.4 µM | [4] 25 µM | [5] 31.1 µM | [9] 1.94 µM | [11] 27.6 µM | [18] 29.9 µM | [19] 26.4 µM
not listed: [20]
inactive: all other assays above

OC12N=C(c3ccccc3)SC1Cc1cc(Cl)ccc12 (stereo not given)
inactive: all assays above

c1ccc(C[n+]2cccc3ccccc32)cc1
not listed: [20]
inactive: all other assays above

O=CCCCC=O
inactive: [2] | [4] | [7]
active: [1] 31.9 µM | [3] 34.9 µM | [5] 22.4 µM | [6] 33.6 µM | [8] 36.9 µM | [9] 25.3 µM | [10] 30.6 µM | [11] 33.4 µM | [12] 13.9 µM | [13] 32.4 µM | [14] 31.6 µM | [15] 20.7 µM | [16] 34 µM | [17] 33.6 µM | [18] 33 µM | [19] 34.1 µM | [20] 31.2 µM

O=C1c2ccccc2C(=O)N1CCc1noc(-c2ccc(CN3CCCCCC3)s2)n1
inactive: all assays above

CC1=CC(=O)/C(=C(/C)O)C(=O)O1
not listed: [11] | [20]
inactive: all other assays above

CN(C)c1ccc(C(=C2C=CC(=[N+](C)C)C=C2)c2ccc(N(C)C)cc2)cc1
active: [2] 1.49 µM | [3] 4.07 µM | [4] 1.54 µM | [5] 8.39 µM | [6] 0.148 µM | [8] 6.66 µM | [9] 1.39 µM | [10] 1.77 µM | [11] 2 µM | [12] 1.95 µM | [13] 5.26 µM | [14] 5.45 µM | [15] 3.25 µM | [16] 1.54 µM | [17] 10.8 µM | [18] 8.28 µM | [19] 5.24 µM
inactive: [1] | [7]
